Experimental findings from PubChem BioAssay (EPA / NIEHS) are described below.

In experiment [1] the target is Cellular tumor antigen p53 (Homo sapiens) (UniProt P04637). Briefly: TOX21_p53_BLA_p2_ratio: Tox21 HCT-116 p53 Agonism Beta-lactamase Assay, Ratio, Phase 2 (AID 2283592). Summed up:
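Ratio endpoint: beta-lactamase cleavage of CCF4-AM, blue (460 nm) over green (530 nm). HCT116 reporter line; 16 h treatment, 37C; substrate 2 h RT.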

A short description of experiment [2]: TOX21_p53_BLA_p3_viability: Viability Assessment in the Tox21 HCT-116 p53 Agonism Beta-lactamase Assay, Phase 3 (AID 2283593).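 Note: cells exposed to compound for 16 h before reading.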 Put shortly: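 Cellular ATP was quantified by CellTiter-Glo luminescence, read after 30 min at room temperature. Beforehand, HCT116 cells (4000/well) received compound 5 h post-seeding, 217-fold diluted from DMSO, then incubated 16 h at 37C.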

Experiment [3] can be described thus: TOX21_p53_BLA_p4_viability: Viability Assessment in the Tox21 HCT-116 p53 Agonism Beta-lactamase Assay, Phase 4 (AID 2283597).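 Note: hits lower the luminescence signal meaning cytotoxicity.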 Summed up:
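Cytotoxicity was inferred from loss of CellTiter-Glo luminescence. HCT116 cells had been dosed with compounds after 5 h plating, incubated 16 h at 37C and 5% CO2, and exposed to the CCF4-AM substrate for 2 h.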

In experiment [4] the target is Cellular tumor antigen p53 (Homo sapiens) (UniProt P04637). Briefly: TOX21_p53_BLA_p5_ratio: Tox21 HCT-116 p53 Agonism Beta-lactamase Assay, Ratio, Phase 5 (AID 2283599). Summed up: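 Beta-lactamase reporter ratio (blue 460 nm over green 530 nm, 405 nm excitation) after 2 h CCF4-AM loading, in HCT-116 cells exposed 16 h at 37 C to compounds pinned at 217-fold dilution. Increases relative to DMSO baseline scored.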

For experiment [5] the target is unchanged. In words: TOX21_p53_BLA_p4_ratio: Tox21 HCT-116 p53 Agonism Beta-lactamase Assay, Ratio, Phase 4 (AID 2283601). Put shortly: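 Signal is the blue/green (460nm/530nm) ratio of cleaved versus uncleaved CCF4-AM substrate, read after 2 h substrate loading. Cells were HCT116 carrying the p53-responsive beta-lactamase reporter, dosed 16 h at 37C, 5% CO2; CellTiter-Glo measured in parallel.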

Experiment [6] can be described thus: TOX21_p53_BLA_p5_viability: Viability Assessment in the Tox21 HCT-116 p53 Agonism Beta-lactamase Assay, Phase 5 (AID 2283600). Summed up: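 Luciferase-coupled ATP quantitation of cells treated for 16 h (37C, 5% CO2) with test chemicals delivered in DMSO via a 217-fold dilution; 4000 cells/well; reagent incubated 30 min at room temperature before luminescence reading.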

The target in experiment [7] is Cellular tumor antigen p53 (Homo sapiens) (UniProt P04637). In words: TOX21_p53_BLA_p3_ratio: Tox21 HCT-116 p53 Agonism Beta-lactamase Assay, Ratio, Phase 3 (AID 2283596). Summed up: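 Cells were seeded at 4000/well, rested 5 h at 37C, then dosed with DMSO compound solutions (217-fold dilution) for 16 h. CCF4-AM substrate was loaded for 2 h at room temperature, and the 460/530 nm emission ratio was fitted for gain of signal versus DMSO.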

Where “and” joins values, the source holds several entries; their conditions need not be identical. Identical values can stand only once. Results filed as inconclusive are left out. Some compounds were tested as several samples or in several runs, with calls that do not always agree. Calls of active or inactive are those of the source. Rule for the calls: active = hit-call score of the fitted dose curve at least 0.9, where 1 is the maximum; inconclusive = response in the unintended direction; inactive = score below 0.9.

Chain of Cellular tumor antigen p53 (Homo sapiens) (P04637 whole entry, looked up): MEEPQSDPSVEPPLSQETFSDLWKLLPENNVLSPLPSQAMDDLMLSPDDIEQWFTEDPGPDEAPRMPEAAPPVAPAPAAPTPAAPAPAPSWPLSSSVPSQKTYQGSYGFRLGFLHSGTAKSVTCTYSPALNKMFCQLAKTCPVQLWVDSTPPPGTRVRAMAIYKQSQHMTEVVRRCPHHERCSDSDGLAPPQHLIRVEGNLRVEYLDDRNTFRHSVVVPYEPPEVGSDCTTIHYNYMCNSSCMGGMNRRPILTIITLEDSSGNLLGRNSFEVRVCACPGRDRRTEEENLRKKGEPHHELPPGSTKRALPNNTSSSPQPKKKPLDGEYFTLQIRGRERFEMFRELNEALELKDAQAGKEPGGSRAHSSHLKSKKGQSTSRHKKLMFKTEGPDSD

For `Cc1ccc2nc(-c3ccc(N)cc3)sc2c1S(=O)(=O)O`, the result in experiment [1], in experiment [2], in experiment [3], in experiment [4] and in experiment [5] was inactive.

For `CC(C)CCCC(C)N` (stereo not drawn), the result in experiment [1], in experiment [2], in experiment [3], in experiment [4], in experiment [6] and in experiment [5] was inactive.

On to `CCCCCCCCCCCCCCCCCCCl`, for which the outcome in experiment [1], in experiment [2], in experiment [3], in experiment [4], in experiment [6] and in experiment [5] was inactive.

With `CN(C)C(=O)CNC(=O)Cc1ccccc1`, the result in experiment [1], in experiment [2], in experiment [3], in experiment [4] and in experiment [5] was inactive.

For the molecule `COC[C@H](c1ccc(C(F)(F)F)cc1)N1CCN(C2(C)CCN(C(=O)c3c(C)ncnc3C)CC2)C[C@H]1C`, the outcome in experiment [1], in experiment [2], in experiment [3], in experiment [4], in experiment [6] and in experiment [5] was inactive.

Regarding `Oc1ccc(Cl)c2c1CCC2`, the result in experiment [1], in experiment [2], in experiment [3], in experiment [4], in experiment [6] and in experiment [5] was inactive.

Regarding `CCOC(=O)C(C)C(C)=O` (stereo not drawn), the outcome in experiment [1], in experiment [2], in experiment [3], in experiment [4], in experiment [6] and in experiment [5] was inactive.

With `CCCCCCCCCCCCCCCCN`, the result in experiment [1], in experiment [2], in experiment [3], in experiment [4], in experiment [6] and in experiment [5] was inactive.

Regarding `FC(F)(F)c1ccc(Cl)cc1Cl`, the outcome in experiment [1], in experiment [2], in experiment [3], in experiment [4] and in experiment [5] was inactive.

With `CN(C(=O)c1c(O)c2ccccc2n(C)c1=O)c1ccccc1`, the outcome in experiment [1], in experiment [2], in experiment [3], in experiment [4], in experiment [6] and in experiment [5] was inactive.

For the molecule `O=C(O)c1ccccc1Nc1cc(Cl)ccc1C(=O)O`, the result in experiment [1], in experiment [2], in experiment [3], in experiment [4], in experiment [6] and in experiment [5] was inactive.

Consider `O=P(O)(O)OC(CO)CO`, for which the result in experiment [1], in experiment [2], in experiment [3] and in experiment [6] was inactive.

On to `NS(=O)(=O)Cc1noc2ccccc12`, for which the outcome in experiment [1], in experiment [2], in experiment [3] and in experiment [5] was inactive.

For the molecule `CN(Cc1ccccc1)Cc1ccccc1`, the result in experiment [1], in experiment [2], in experiment [3], in experiment [4] and in experiment [5] was inactive.

`O=C(CCCCCCCCCCCCC1CCCC1)Nc1ccc(S(=O)(=O)c2ccc(NC(=O)CCCCCCCCCCCCC3CCCC3)cc2)cc1`: the outcome in experiment [1], in experiment [2], in experiment [3], in experiment [4] and in experiment [5] was inactive.

In the case of `Fc1ccc([C@@H]2CCNC[C@H]2COc2ccc3c(c2)OCO3)cc1`, the result in experiment [1], in experiment [2], in experiment [4], in experiment [6] and in experiment [5] was inactive. For the same molecule, in experiment [3], the AC50 – broadly, the midpoint of the concentration-response curve, whichever way the signal moves – was 37.4 µM (active).

Regarding `c1ccc(SSc2ccccc2)cc1`, the outcome in experiment [1], in experiment [2], in experiment [3], in experiment [4] and in experiment [5] was inactive.

Consider `O=C(OC1C[C@H]2CC[C@@H](C1)[N+]21CCCC1)C(O)(c1ccccc1)c1ccccc1` (stereo partly drawn), for which the outcome in experiment [1], in experiment [2] and in experiment [5] was inactive.

Turning to `NC(=O)c1ccccc1N`, the result in experiment [1], in experiment [2] and in experiment [6] was inactive.

As to `C[C@@H](CN1CC(=O)NC(=O)C1)N1CC(=O)NC(=O)C1`, the result in experiment [1], in experiment [2], in experiment [3] and in experiment [6] was inactive.

For the molecule `COC(=O)CCCCCCCC(=O)OC`, the outcome in experiment [1], in experiment [2], in experiment [3], in experiment [4] and in experiment [6] was inactive.

As for `Cc1[nH]c(=O)c(C#N)cc1-c1ccc2nccn2c1`, the result in experiment [1], in experiment [2], in experiment [3], in experiment [4] and in experiment [5] was inactive.

With `N[C@@H](Cc1cnc[nH]1)C(=O)O`, the outcome in experiment [1], in experiment [2], in experiment [3] and in experiment [6] was inactive.

As for `O=C(C=Cc1ccc(O)c(O)c1)O[C@@H]1C[C@](O)(C(=O)O)C[C@@H](O)[C@H]1O`, the result in experiment [1], in experiment [2], in experiment [3], in experiment [4] and in experiment [5] was inactive.

Take `C=C(C)CC(C)(C)C`: the result in experiment [1], in experiment [2], in experiment [3], in experiment [4] and in experiment [6] was inactive.

`CCn1cc(C(=O)O)c(=O)c2cc(F)c(N3CCN(C)CC3)cc21`: the result in experiment [1], in experiment [2], in experiment [3], in experiment [4], in experiment [6] and in experiment [5] was inactive.

For the molecule `C[C@H](Cc1ccc(O)c(O)c1)[C@@H](C)Cc1ccc(O)c(O)c1`, the outcome in experiment [1], in experiment [2], in experiment [4] and in experiment [5] was inactive. In addition, in experiment [3], the concentration at half-maximal activity (AC50) is 25.9 µM (active).

With `C=CC1CC2C=CC1C2` (stereo not drawn), the outcome in experiment [1], in experiment [2], in experiment [3], in experiment [4], in experiment [6] and in experiment [5] was inactive.

`NC(=O)c1ncn([C@@H]2O[C@H](CO)[C@@H](O)[C@H]2O)n1`: the AC50 in experiment [1] was 32.2 µM (active) and 20.3 µM (active); in experiment [7], 17 µM (active); in experiment [4] it was 45.7 µM (active); in experiment [5] it was 15.6 µM (active). For the same molecule, the molecule was called inactive in experiment [3] and in experiment [4].

On to `CN1[C@@H]2CCC[C@H]1CC(NC(=O)c1nn(C)c3ccccc13)C2` (stereo partly drawn), for which the result in experiment [1], in experiment [2], in experiment [3] and in experiment [6] was inactive.
